Here are results for nine compounds from PubChem BioAssay (NCI).

The panel holds about 79,000 compounds, 15% with a hit somewhere; the sample as a whole holds those more often. A number with no mark means an inactive call. The source made the active and inactive calls. No stated cut-off is given here; in the data, active means growth inhibition above about 70%; inactive means the rest.

Assay [1] is described as follows: NCI Yeast Anticancer Drug Screen. Data for the rad50 strain (AID 155).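 Further: 0% = growth of vehicle-only cultures of the same strain.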 The note with it: S. cerevisiae rad50 strain growth inhibition, hits give high values. The procedure, abridged:
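Genetically altered yeast (DNA repair pathway); compound treatment; growth inhibition vs vehicle ctrl.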

Assay [2] can be described thus: NCI Yeast Anticancer Drug Screen. Data for the mec2-1 strain (AID 157). The note with it: S. cerevisiae mec2-1 strain, hits give high values. The procedure, abridged: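 Readout is yeast growth inhibition, normalised to vehicle-treated controls, in the mec2-1 strain exposed to compound.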
Assay [3] can be described thus: NCI Yeast Anticancer Drug Screen. Data for the sgs1 mgt1 strain (AID 161).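 Further: 0% = growth of cultures given vehicle only.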 The note with it: S. cerevisiae sgs1 mgt1 strain, hits give high values. The procedure, abridged: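 Percent growth inhibition was derived by comparing compound-exposed mutant yeast with vehicle-exposed cultures. The strain carries alterations in DNA damage repair.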
Assay [4] is described as follows: NCI Yeast Anticancer Drug Screen. Data for the cln2 rad14 strain (AID 165).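 Further: 0% = growth equal to vehicle treated cultures.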 The note with it: S. cerevisiae cln2 rad14 strain, hits give high values. The procedure, abridged:
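Relative to vehicle controls, growth inhibition of compound-treated cln2 rad14 yeast was recorded.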

Assay [5] in a line: NCI Yeast Anticancer Drug Screen. Data for the bub3 strain (AID 167). The note with it: S. cerevisiae bub3 mutant strain, hits give high values. The procedure, abridged: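 Yeast carrying a defined mutation is treated with each compound, and growth is compared with that of vehicle-exposed cells to give inhibition.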
Assay [6] is described as follows: NCI Yeast Anticancer Drug Screen. Data for the mlh1 rad18 strain (AID 175). The note with it: S. cerevisiae mlh1 rad18 strain growth inhibition, hits give high values. The procedure, abridged:
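Test agents were incubated with a yeast strain of defined genotype (DNA damage repair defect). Inhibition of growth was derived by comparison with vehicle-exposed cultures.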

[7] abbreviates: at 5.0 µM (retest, dose inferred, filed as 0.5).
Where [8] appears, read: at 50.0 µM (retest, dose inferred, filed as 5.0).

For `O=C(CNC(=O)OCc1ccccc1)NNc1ccccc1Cl`, the growth inhibition in assay [1] (setting [7]) was 95% (active); in assay [1] (setting [8]) it was 98% (active); in assay [1] (at 50.0 µM) it was 98.7% (active); in assay [2] (setting [7]), 94% (active); in assay [2] (setting [8]), 99% (active); in assay [2] (at 50.0 µM), 98.5% (active). Further, the growth inhibition in assay [3] (setting [7]) is 98% (active); in assay [3] (setting [8]), 99% (active); in assay [3] (at 50.0 µM), 97.1% (active); in assay [4] (setting [7]), 97% (active); in assay [4] (setting [8]) it was 98% (active); in assay [4] (at 50.0 µM) it was 98.7% (active). The growth inhibition in assay [5] (setting [7]) was 98% (active); in assay [5] (setting [8]) it was 96% (active); in assay [5] (at 50.0 µM), 99.2% (active); in assay [6] (setting [7]) it was 98% (active); in assay [6] (setting [8]), 99% (active); in assay [6] (at 50.0 µM), 99.3% (active).

As for `CC(=O)Oc1c(-c2ccccc2)cc([N+](=O)[O-])cc1[N+](=O)[O-]`, the growth inhibition in assay [1] (setting [7]) was 13%; in assay [1] (setting [8]), 93% (active); in assay [1] (at 50.0 µM), 95.8% (active); in assay [2] (setting [7]), 19%; in assay [2] (setting [8]) it was 93% (active); in assay [2] (at 50.0 µM) it was 93.5% (active). Further, the growth inhibition was 31% in assay [3] (setting [7]); 88% (active) in assay [3] (setting [8]); 93.6% (active) in assay [3] (at 50.0 µM); 17% in assay [4] (setting [7]); 59% in assay [4] (setting [8]); 74.4% (active) in assay [4] (at 50.0 µM). Also, the growth inhibition is 24% in assay [5] (setting [7]); 65% in assay [5] (setting [8]); 94.5% (active) in assay [5] (at 50.0 µM); 54% in assay [6] (setting [7]); 97% (active) in assay [6] (setting [8]); 91.7% (active) in assay [6] (at 50.0 µM).

Take `Cc1ccc(S(=O)(=O)Nc2ccc(C)cc2C)cc1`: the growth inhibition in assay [1] (setting [7]) is -3%; in assay [1] (setting [8]) it was 96% (active); in assay [1] (at 50.0 µM), 85.5% (active); in assay [2] (setting [7]) it was -6%; in assay [2] (setting [8]), 96% (active); in assay [2] (at 50.0 µM), 54%. Also, the growth inhibition in assay [3] (setting [7]) is -2%; in assay [3] (setting [8]), 97% (active); in assay [3] (at 50.0 µM), 55.4%; in assay [4] (setting [7]), -3%; in assay [4] (setting [8]), 83% (active); in assay [4] (at 50.0 µM) it was 32.8%. In addition, the growth inhibition is -1% in assay [5] (setting [7]); 95% (active) in assay [5] (setting [8]); 63.4% in assay [5] (at 50.0 µM); -2% in assay [6] (setting [7]); 95% (active) in assay [6] (setting [8]); 75.2% (active) in assay [6] (at 50.0 µM).

In the case of `C[C@]12CCC(=O)C=C1CC[C@@H]1[C@@H]2[C@@H](O)C[C@@]2(C)[C@H]1CC[C@]2(O)C(=O)COC(=O)CCC1CCCC1`, the growth inhibition in assay [1] (setting [7]) was 83% (active); in assay [1] (setting [8]), 91% (active); in assay [1] (at 50.0 µM), 83.9% (active); in assay [2] (setting [7]) it was 29%; in assay [2] (setting [8]) it was 95% (active); in assay [2] (at 50.0 µM), 84.1% (active). The growth inhibition in assay [3] (setting [7]) was 51%; in assay [3] (setting [8]) it was 96% (active); in assay [3] (at 50.0 µM), 82% (active); in assay [4] (setting [7]) it was 49%; in assay [4] (setting [8]), 96% (active); in assay [4] (at 50.0 µM), 82.7% (active). For the same compound, the growth inhibition in assay [5] (setting [7]) was 51%; in assay [5] (setting [8]), 95% (active); in assay [5] (at 50.0 µM) it was 77.2% (active); in assay [6] (setting [7]), 75% (active); in assay [6] (setting [8]), 92% (active); in assay [6] (at 50.0 µM), 84.3% (active).

As to `CC(C)S(=O)(=O)ON1C(=O)c2ccc(N(C)C)cc2C1=O`, the growth inhibition in assay [1] (setting [7]) is 14%; in assay [1] (setting [8]), 35%; in assay [1] (at 50.0 µM) it was 91.7% (active); in assay [2] (setting [7]), 14%; in assay [2] (setting [8]), 33%; in assay [2] (at 50.0 µM) it was 81.8% (active). The growth inhibition in assay [3] (setting [7]) is 16%; in assay [3] (setting [8]), 34%; in assay [3] (at 50.0 µM), 61.3%; in assay [4] (setting [7]), 24%; in assay [4] (setting [8]), 42%; in assay [4] (at 50.0 µM), 95.4% (active). The growth inhibition in assay [5] (setting [7]) is 17%; in assay [5] (setting [8]), 48%; in assay [5] (at 50.0 µM), 73.4% (active); in assay [6] (setting [7]), 16%; in assay [6] (setting [8]), 40%; in assay [6] (at 50.0 µM) it was 97.5% (active).

Consider `CCCCCCCCCCC[n+]1ccc(C#N)cc1`, for which the growth inhibition in assay [1] (setting [7]) is -6%; in assay [1] (setting [8]), 64%; in assay [1] (at 50.0 µM) it was 91.8% (active); in assay [2] (setting [7]), 10%; in assay [2] (setting [8]) it was 84% (active); in assay [2] (at 50.0 µM), 57.7%. The growth inhibition is 14% in assay [3] (setting [7]); 91% (active) in assay [3] (setting [8]); 92.5% (active) in assay [3] (at 50.0 µM); 16% in assay [4] (setting [7]); 56% in assay [4] (setting [8]); 76.8% (active) in assay [4] (at 50.0 µM). In addition, the growth inhibition in assay [5] (setting [7]) is -5%; in assay [5] (setting [8]) it was 75% (active); in assay [5] (at 50.0 µM), 77.6% (active); in assay [6] (setting [7]), 10%; in assay [6] (setting [8]) it was 76% (active); in assay [6] (at 50.0 µM), 91.6% (active).

With `CC(=O)Sc1ccccc1C(=O)NCc1ccc(Cl)cc1`, the growth inhibition in assay [1] (setting [7]) is 2%; in assay [1] (setting [8]), 97% (active); in assay [1] (at 50.0 µM), 97.8% (active); in assay [2] (setting [7]), -8%; in assay [2] (setting [8]) it was 98% (active); in assay [2] (at 50.0 µM), 99% (active). For the same compound, the growth inhibition in assay [3] (setting [7]) is 2%; in assay [3] (setting [8]), 97% (active); in assay [3] (at 50.0 µM) it was 97.8% (active); in assay [4] (setting [7]), -12%; in assay [4] (setting [8]), 94% (active); in assay [4] (at 50.0 µM), 98.5% (active). Besides, the growth inhibition in assay [5] (setting [7]) is 0%; in assay [5] (setting [8]), 96% (active); in assay [5] (at 50.0 µM) it was 98.5% (active); in assay [6] (setting [7]), 13%; in assay [6] (setting [8]), 96% (active); in assay [6] (at 50.0 µM), 98.7% (active).

For the compound `CCCCCCCCNc1ccc(Cl)cc1`, the growth inhibition in assay [1] (setting [7]) is 46%; in assay [1] (setting [8]) it was 96% (active); in assay [1] (at 50.0 µM), 91.8% (active); in assay [2] (setting [7]) it was 26%; in assay [2] (setting [8]), 98% (active); in assay [2] (at 50.0 µM), 93% (active). Besides, the growth inhibition was 49% in assay [3] (setting [7]); 97% (active) in assay [3] (setting [8]); 98.2% (active) in assay [3] (at 50.0 µM); 25% in assay [4] (setting [7]); 94% (active) in assay [4] (setting [8]); 81.2% (active) in assay [4] (at 50.0 µM). Also, the growth inhibition was 8% in assay [5] (setting [7]); 97% (active) in assay [5] (setting [8]); 74.1% (active) in assay [5] (at 50.0 µM); 40% in assay [6] (setting [7]); 97% (active) in assay [6] (setting [8]); 98% (active) in assay [6] (at 50.0 µM).

As for `CSc1cccc(N2C(=O)C=CC2=O)c1`, the growth inhibition is 42% in assay [1] (setting [7]); 52% in assay [1] (setting [8]); 91.5% (active) in assay [1] (at 50.0 µM); 49% in assay [2] (setting [7]); 48% in assay [2] (setting [8]); 93.4% (active) in assay [2] (at 50.0 µM). For the same compound, the growth inhibition is 100% (active) in assay [3] (setting [7]); 100% (active) in assay [3] (setting [8]); 94% (active) in assay [3] (at 50.0 µM); 69% in assay [4] (setting [7]); 100% (active) in assay [4] (setting [8]); 91.5% (active) in assay [4] (at 50.0 µM). The growth inhibition in assay [5] (setting [7]) was 100% (active); in assay [5] (setting [8]) it was 100% (active); in assay [5] (at 50.0 µM), 92.7% (active); in assay [6] (setting [7]), 34%; in assay [6] (setting [8]), 45%; in assay [6] (at 50.0 µM), 92.5% (active).
